From PubChem BioAssay
Unmarked numbers belong to inactive results. Active and inactive are the calls of the source.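 Rule for the calls: active = fluorescence slope after compound addition differing from the mean of all screened samples at 99.7% confidence, in either direction; inactive = the rest.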

molecular target: Alpha-2C adrenergic receptor (Homo sapiens) (UniProt P18825); assay: compounds altering alpha2C-coupled GIRK flux – cell-based, HEK293 alpha2C/GIRK1/2, thallium flux, primary screen (AID 624); conditions: thallium flux BTC fluorescence, at 10 µM, actives lie on both sides;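 note: slope of fluorescence ratio to pre-addition baseline per second over 15 to 24 s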
Sequence (P18825 whole entry, looked up): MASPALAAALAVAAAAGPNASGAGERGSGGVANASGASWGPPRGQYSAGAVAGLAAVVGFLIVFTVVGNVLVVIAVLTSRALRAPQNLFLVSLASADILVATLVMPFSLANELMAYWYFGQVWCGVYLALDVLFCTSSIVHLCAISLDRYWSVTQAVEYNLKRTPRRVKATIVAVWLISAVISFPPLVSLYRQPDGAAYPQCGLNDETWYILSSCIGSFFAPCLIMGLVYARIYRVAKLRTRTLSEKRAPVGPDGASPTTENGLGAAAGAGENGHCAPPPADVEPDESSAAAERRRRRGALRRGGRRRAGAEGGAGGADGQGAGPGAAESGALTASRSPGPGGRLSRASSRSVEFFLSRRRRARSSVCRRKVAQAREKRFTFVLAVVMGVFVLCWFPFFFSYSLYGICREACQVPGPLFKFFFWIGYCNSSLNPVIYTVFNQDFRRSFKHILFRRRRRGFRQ

Row | Compound | slope
1 | CCOc1cccc(-c2nnc3n2N=C(c2cc(OC)ccc2OC)CS3)c1 | 0.00667
2 | COc1ccc2ccccc2c1CN1CCCC(CO)C1 (stereo not given) | 0.00503
3 | Cc1cc(NC(c2cccnc2)c2c(C)[nH]c3ccccc23)no1 (stereo not given) | 0.00254
4 | CC(NC(=O)c1ccc2c(c1)OCO2)C(c1cccs1)N1CCOCC1 (stereo not given) | 0.00632
5 | COCCn1nnnc1C(c1cc2ccc(OC)cc2[nH]c1=O)N1CCc2ccccc2C1 (stereo not given) | 0.00527
6 | O=C1c2ccccc2C(=O)N1CCN1CCCCC1 | 0.00644
7 | COc1ccc(S(=O)(=O)Cc2ccc(C(=O)N3CCN(c4ccccc4)CC3)o2)cc1 | 0.00594
8 | Cc1ccccc1C(=O)NC1CCN(Cc2nnnn2Cc2ccccc2)CC1 | 0.00483
9 | O=C(O)Cn1cc(C(=O)c2ccco2)c2ccccc21 | 0.00668
10 | CCOc1ccc2oc(-c3ccccc3)c(C(=O)N3CCN(CCO)CC3)c2c1 | 0.00775
11 | O=C(NC1CCCCC1)N(Cc1ccc(F)cc1)Cc1nc2ccccc2c(=O)[nH]1 | 0.0032
12 | O=C(NC1CCCCCC1)C1CCCN(S(=O)(=O)c2cccs2)C1 (stereo not given) | 0.00338
13 | Cc1cc(C(=O)Nc2sc3c(c2C#N)CCCCC3)cs1 | 0.00236
14 | CC(=O)Nc1ccc(S(=O)(=O)N(C2=NCC(C)S2)c2ccccc2)cc1 (stereo not given) | 0.00617
15 | CC(=O)N1CCN(S(=O)(=O)c2ccc(S(=O)(=O)NC3CC3)cc2)CC1 | 0.00506
16 | CN(C)S(=O)(=O)N1CCN(c2cccc(Cl)c2)CC1 | 0.00363
17 | CCCC(=O)Nc1cc(-c2nnc(OC)c3ccccc23)ccc1N1CCOCC1 | 0.00489
18 | CCOc1ccccc1-n1c(SCC(=O)NCc2ccco2)nnc1-c1ccncc1 | 0.00499
19 | CC(C)c1ccc(C(O)c2cnc(C(C)C)n2C)cc1 (stereo not given) | 0.00678
20 | Cc1cccc(N2CCN(Cc3c(C)n(C)n(-c4ccccc4)c3=O)CC2)c1C | 0.00748

Row | Compound | slope
21 | Cc1ccc2c(c1)sc1ncc(NC(=O)c3ccccc3)c(=O)n12 | 0.0047
22 | COc1ccc(CCNc2oc(-c3ccccc3OC)nc2C#N)cc1 | 0.00318
23 | N#CCCN(Cc1cccnc1)C(=O)Nc1ccc(Cl)c(Cl)c1 | 0.0054
24 | CC(=O)N1CCc2cc(S(=O)(=O)CCC(=O)Nc3cccc(F)c3)ccc21 | 0.00334
25 | CC(=O)NCc1cccc(CNC(C)=O)n1 | 0.00626
26 | CCOc1ccccc1-n1nnnc1SCC(=O)Nc1cc2oc3ccccc3c2cc1OC | 0.00931
27 | CC(=O)Nc1ccccc1OCc1nnc(-c2cccs2)o1 | 0.00944
28 | O=C1c2ccccc2C(Nc2ccc(F)cc2F)N1CCN1CCOCC1 (stereo not given) | 0.00478
29 | CNc1ccc(C(O)(C(F)(F)F)C(F)(F)F)cc1C(O)(C(F)(F)F)C(F)(F)F | 0.00297
30 | Cc1nnc(SC(=O)N2c3ccccc3Sc3ccccc32)s1 | 0.00696
31 | C=CCn1c(=O)c2ccccc2n2c(SC(C)C(=O)Nc3nc(-c4ccccc4)cs3)nnc12 (stereo not given) | 0.00616
32 | CC(=O)Nc1cc(NC(C)=O)cc(C(=O)OCC(=O)N2CC(C)OC(C)C2)c1 (stereo not given) | 0.00487
33 | COc1ccc(C2CC(c3ccc(C)cc3)Nc3ncnn32)cc1 (stereo not given) | 0.00685
34 | O=C(Nc1ccc2c(c1)OCCO2)NC1CCCCC1 | 0.00607
35 | CCc1cccc(NC(=O)Cn2cc3c(n2)CCCC3)c1 | 0.0103 (active)
36 | N#Cc1cnn(Cc2ccc(Cl)cc2)c1N | 0.00625
37 | O=C(NCCCNC1CCCCC1)c1ccc(/C=N/O)nc1 | 0.00681
38 | CCCCOc1ccc(-c2ncc(C(=O)OCC)c(N)n2)cc1 | 0.00612
39 | CCOP(=O)(c1ccc(N(C)C)cc1)C(O)c1c(Cl)cccc1Cl (stereo not given) | 0.00411
40 | Cc1c(NC(=O)c2nn(C)c(=O)c3ccccc23)c(=O)n(-c2ccccc2)n1C | 0.00499
